# Structures can show the parent of a compound that is named as a salt. Unmarked numbers belong to inactive results.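 Rule for the calls: active = normalised median growth AUC below 0.1 of DMSO control; inactive = AUC 0.1 or higher.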
# Tested on: P. vulgatus RND KO
# Experiment: growth AUC normalised to DMSO control (median) (fraction of control); higher = less growth inhibition, active = hit call of the paper
# Conditions: 20 µM
# Summary of the method: (§1)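 For normalised area under the curve, growth curves were truncated at entry into stationary phase, integrated by the trapezoidal rule and divided against vehicle wells on the same plate. The curves came from strains passaged twice overnight without oxygen and then grown in mGAM in 96-well plates at a starting OD578 of 0.01. Each well held an approved-drug library compound at 20 μM with 1% DMSO, and OD578 was read hourly for 24 h in an anaerobic incubator. Values are medians of three biological replicates.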
# 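Note: active when median AUC fell below 0.1.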
row,SMILES,growth AUC normalised to DMSO control
1,C[N+](C)(C)C[C@H](O)CC(=O)[O-] [Levocarnitine],0.998
2,C[C@H]1COc2c(N3CCN(C)CC3)c(F)cc3c(=O)c(C(=O)O)cn1c23 [Levofloxacin],0.014 (active)
3,CCCCCCCCCCCCCCCCCCCCCC(=O)Nc1ccn([C@@H]2O[C@H](CO)[C@@H](O)[C@@H]2O)c(=O)n1 [Enocitabine],1.01
4,CC(C(=O)O)c1ccc(CC2CCCC2=O)cc1 (configuration not stated) [Loxoprofen],1.01
5,COc1c(-c2ccc3cc(NS(C)(=O)=O)ccc3c2)cc(-n2ccc(=O)[nH]c2=O)cc1C(C)(C)C [Dasabuvir],0.831
6,CCc1ccc(C(=O)C(C)CN2CCCCC2)cc1 (configuration not stated) [Eperisone Hydrochloride],1.03
7,CC(C)(C)c1ccc(C(=O)CCCN2CCC(OC(c3ccccc3)c3ccccc3)CC2)cc1 [Ebastine],0.999
8,O=C1CC[C@@H](C(=O)N2CSC[C@H]2C(=O)O)N1 [Pidotimod],0.991

# Tested on: P. vulgatus WT
# Experiment: as above
# Conditions: 20 µM
# Summary of the method: as §1
row,SMILES,growth AUC normalised to DMSO control
1,CN(C)CCCN1c2ccccc2[S+]([O-])c2ccc(Cl)cc21 (configuration not stated) [Chlorpromazine Sulfoxide],1.03
2,Nc1c2ccccc2nc2ccccc12 [Aminacrine],1.02
3,Cc1ccc(=O)n(-c2ccccc2)c1 [Pirfenidone],0.875
4,O=C1Nc2ccccc2C1(c1ccc(O)cc1)c1ccc(O)cc1 [Oxyphenisatin],1.04
5,Nc1ccc2cc3ccc(N)cc3nc2c1 [Proflavine hemisulfate],0.995
6,CS(=O)(=O)c1ccc([C@@H](O)[C@@H](CF)NC(=O)C(Cl)Cl)cc1 [Florfenicol],0.00788 (active)
7,CC(=O)Nc1ccccc1 [Acetanilide],1
8,N[C@@H](CCC(=O)N[C@@H](CS)C(=O)NCC(=O)O)C(=O)O [Glutathione],1
9,NC(=O)Cc1cccc(C(=O)c2ccccc2)c1N [Nepafenac],1.01
10,OC(CNCC(O)C1CCc2cc(F)ccc2O1)C1CCc2cc(F)ccc2O1 (configuration not stated) [Nebivolol hydrochloride],1.01
11,C=C1CC[C@H](O)C/C1=C/C=C1\CCC[C@]2(C)[C@@H]([C@H](C)CCCC(C)C)CC[C@@H]12 [Cholecalciferol],1.07
12,O=C(O)Cc1csc(-c2ccc(Cl)cc2)n1 [Fenclozic acid],1.03
13,CCCCCNC(=N)N/N=C/c1c[nH]c2ccc(OC)cc12 [Tegaserod maleate],0.991
14,CN(CCCN1c2ccccc2CCc2ccccc21)CC(=O)c1ccc(Cl)cc1 [Lofepramine],0.964
15,CCN(CC)C(=O)C1(c2ccccc2)CC1CN (configuration not stated) [Milnacipran hydrochloride],1.01
16,Nc1ccc(S(=O)(=O)Nc2ccc(Cl)nn2)cc1 [Sulfachloropyridazine],1.02
17,O=C1[C@H]2CCCC[C@H]2C(=O)N1CCCCN1CCN(c2nsc3ccccc23)CC1 [Perospirone hydrochloride],0.986
18,O=c1[nH]c(=O)n([C@H]2C[C@H](O)[C@@H](CO)O2)cc1/C=C/Br [Brivudine],1.01
19,CCC(=O)c1c(O)cc(O)cc1O [Flopropione],0.986
20,O=C1OC(c2ccc(O)cc2)(c2ccc(O)cc2)c2ccccc21 [Phenolphthalein],0.994
21,NC(=O)[C@@H]1CCCN1C(=O)[C@H](Cc1c[nH]cn1)NC(=O)[C@@H]1CCC(=O)N1 [Thyrotropin-Releasing Hormone],1.04
22,CC[C@H](C)[C@H](NC(=O)[C@H](Cc1ccc(O)cc1)NC(=O)[C@@H](NC(=O)[C@H](CCCN=C(N)N)NC(=O)[C@@H](N)CC(=O)O)C(C)C)C(=O)N[C@@H](Cc1cnc[nH]1)C(=O)N1CCC[C@H]1C(=O)N[C@@H](Cc1ccccc1)C(=O)O [Angiotensin II (Human) Trifluoroacetic acid salt],1.1
23,CC(=O)Nc1cccc(O)c1 [Metacetamol],1.01
24,CC(C)c1ccc2oc3nc(N)c(C(=O)O)cc3c(=O)c2c1 [Amlexanox],1.01

# Source: the supplement of paper PMC12350171
